Reference: PubChem BioAssay (NCATS)
Results filed as inconclusive are left out. Active and inactive are the calls of the source. Unless noted, calls come from the whole dose curve; as a rule, active = well fitted curve in the direction sought with a large enough effect; inconclusive = small, poorly fitted or top-dose-only effect, or another doubt; inactive = no such curve, though single readings can be large; an effect the other way counts as inactive or inconclusive.

Legend:
[1] = Cell Viability - BJ (AID 421; calls by dose curve;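 note: potency is the fitted concentration of half-maximal effect; cells exposed to compound for 40 hours at 37 °C before readout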); conditions: BJ fibroblast viability, qHTS
How it was run: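 Normal human BJ foreskin fibroblasts, 1500/well in complete medium, treated 40 hr at 37 °C. Cellular ATP by CellTiter-Glo luminescence; normalized to DMSO and 100 uM tamoxifen, AC50 from Hill fit.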

[2] = Cell Viability - Jurkat (AID 426;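 active = dose-dependent loss of cell ATP signal giving a full or clear fitted curve, ranked by lower potency value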; note: potency is the fitted concentration of half-maximal effect); conditions: qHTS
How it was run: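 Jurkat (clone E6-1, human T-cell leukemia) cells, 5000/well in complete medium, were exposed to compound for 40 hr at 37 °C. Viability was read as intracellular ATP by CellTiter-Glo luminescence; AC50 came from Hill fits of concentration-response data.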

[3] = Cell Viability - Hek293 (AID 427;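 active = compounds whose dose-response curve shows a full or clear partial loss of cell viability, called from curve shape rather than a numeric limit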;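 note: potency is the fitted concentration of half-maximal effect; cells exposed to compound for 40 hours at 37 °C before reading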); conditions: qHTS
How it was run: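 HEK293 cells in complete medium were exposed to compound for 40 hr at 37 °C, then cellular ATP was read by CellTiter-Glo luminescence. Data were normalized to DMSO (basal) and 100 uM tamoxifen (100% inhibition), and AC50 came from Hill fits.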

[4] = Cell Viability - HepG2 (AID 433; calls by dose curve;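 note: potency is the fitted concentration of half-maximal effect; potency for ATP loss meaning cytotoxicity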); conditions: qHTS
How it was run: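 In this qHTS format, a 40 h, 37 °C compound incubation of HepG2 cells in complete medium precedes a 20 min CellTiter-Glo step at room temperature. Tamoxifen and doxorubicin serve as positive controls; Hill-equation fits yield AC50.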

[5] = Cell Viability - MRC5 (AID 434; calls by dose curve;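 note: potency is the fitted concentration of half-maximal effect; potency reflects cytotoxicity seen as loss of intracellular ATP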); conditions: MRC5 lung fibroblast viability, qHTS
How it was run: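 qHTS cytotoxicity in human lung fibroblast MRC5 cells; 40 hr treatment, 37 °C; cellular ATP by luciferase luminescence; DMSO = 0%, 100 uM tamoxifen = 100% inhibition; Hill-fit AC50.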

[6] = Cell Viability - SK-N-SH (AID 435; calls by dose curve;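 note: potency is the fitted concentration of half-maximal effect; compound exposure lasted 40 h at 37 °C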); conditions: SK-N-SH neuroblastoma cell viability qHTS
How it was run: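 Human neuroblastoma line, 40 h exposure at 37 °C, ATP quantified via luciferase luminescence; DMSO and 100 uM tamoxifen define 0 and 100% inhibition for AC50 fitting.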

[7] = target: Mitogen-activated protein kinase 10 (Mus musculus) (UniProt Q61831); experiment: JNK3 AlphaScreen Assay (AID 530; active = well fitted curve in either direction with a large enough effect, not every such curve was filed as active;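 note: kinase came from lysate of stimulated human HepG2 cells; signal reports phosphorylation of biotinylated GST-cJun 1-79 at Ser73 with 10 µM ATP; % is set by controls: 0 for no effect and ±100 for the full control effect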)
How it was run: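 Room-temperature AlphaScreen kinase assay; pre-activated HepG2 lysate as JNK3 source, biotin-GST-cJun(1-79) substrate, 10 uM ATP, compound 15 min preincubation.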

[8] = Cell Viability - N2a (AID 540); conditions: N2a mouse neuroblastoma cell viability; at 92.2 µM (top of the series);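 note: plate controls were DMSO alone for no effect and tamoxifen control for full effect; nearly all actives have a fitted effect of over 45% in size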
How it was run: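 Mouse neuroblastoma N2a cells (1500/well) were preincubated 5 hr at 37 °C, then exposed to compounds for 40 hr at 37 °C in complete medium. Viability was read as intracellular ATP by CellTiter-Glo luminescence; AC50 from Hill fits.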

[9] = Cell Viability - HUV-EC-C (AID 542); note: % is set by controls: 0 for no effect and ±100 for the full control effect; nearly all actives have a fitted effect of over 35% in size
How it was run: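 HUV-EC-C normal human vascular endothelial cells, 1000 cells/well, pre-incubated 5 hr at 37 °C, then exposed to compounds for 40 hr at 37 °C in complete medium. Viability measured as intracellular ATP by CellTiter-Glo luminescence; AC50 from Hill fits.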

[10] = Cell Viability - H-4-II-E (AID 543); note: % is set by controls: 0 for no effect and ±100 for the full control effect; nearly all actives have a fitted effect of over 35% in size
How it was run: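 Rat hepatoma H-4-II-E cells (1500/well) were plated, incubated 5 hr at 37 °C, then exposed to compounds for 40 hr at 37 °C. Cellular ATP was read by CellTiter-Glo luminescence; AC50 came from Hill-equation fits of concentration-response data.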

[11] = Cell Viability - Renal Proximal Tubule (AID 545); conditions: renal proximal tubule cells viability; at 91.7 µM (top of the series), primary cells of rat origin unless noted; note: nearly all actives have a fitted effect of over 40% in size
How it was run: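 In this qHTS format, normal rat kidney-derived proximal tubule cells in complete culture medium receive compound titrations, then sit 40 hours at 37 °C before luciferase-based ATP quantitation; potency is reported as AC50 from concentration-response curves.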

[12] = Cell Viability - Mesenchymal (AID 546);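 note: cells exposed to compound for 40 hours before reading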
How it was run: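 AC50 values reflect the drop in intracellular ATP in a human kidney mesenchymal line derived from normal glomeruli. Treatment lasts 40 hr at 37 °C in complete medium, and the signal comes from CellTiter-Glo luminescence.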

[13] = Cellular Toxicity (caspase-3) HepG2 (AID 654);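 note: cells exposed to compound for 16 hours before reading; 0% = DMSO alone and 100% = caspase signal from 100 µM tamoxifen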
How it was run: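 HepG2 cells (1500/well) in complete medium were treated with compounds for 16 hr at 37 °C. Caspase-3/7 activity was then read as luminescence from peptide-aminoluciferin cleavage. AC50 came from Hill fits, normalized to DMSO and 100 uM tamoxifen.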

[14] = Cellular Toxicity (caspase-3) Jurkat (AID 655); conditions: Jurkat caspase-3 activation, luminescence, DMSO = 0%, tamoxifen = 100%; at 92.2 µM (top of the series);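 note: cells exposed to compound for 16 h at 37 °C before reading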
How it was run: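 qHTS in human Jurkat T-cell leukemia line: 16 hr compound treatment at 37 °C, caspase-3/7 activity measured by Caspase-Glo luminescence. AC50 derived from Hill equation.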

[15] = Cellular Toxicity (caspase-3) HUV-EC-C (AID 656)
How it was run: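 Concentration-dependent caspase 3/7 induction was assessed in HUV-EC-C cells exposed for 16 hours. Data scaled between DMSO and tamoxifen (100 uM) controls.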

[16] = Cellular Toxicity (caspase-3) SHSY5Y (AID 657)
How it was run: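 Readout: caspase-cleaved peptide-aminoluciferin substrate driving luciferase light in SH-SY5Y neuroblastoma cells after 16 h treatment. Response normalized to DMSO and 10 uM staurosporine controls.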

[17] = Cellular Toxicity (caspase-3) BJ (AID 658)
How it was run: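 Readout: Caspase-Glo 3/7 luminescence increase in BJ cells after 16 hr treatment at 37 °C. Staurosporine and tamoxifen served as positive controls; AC50 values came from Hill modelling of data normalized to DMSO and 10 uM staurosporine.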

[18] = Cellular Toxicity (caspase-3) MRC-5 (AID 659)
How it was run: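 Concentration-dependent caspase 3/7 activation is measured in human normal lung fibroblasts (MRC-5) following 16-hour treatment. AC50 values come from standard Hill-equation modeling of luminescence normalized to DMSO and 10 uM staurosporine.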

[19] = Cellular Toxicity (caspase-3) Mesangial (AID 660);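 note: cells exposed to compound for 16 h before the caspase read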
How it was run: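 Human renal glomerular mesangial cells (1000/well) were treated with compounds for 16 h at 37 °C in complete medium, then caspase 3/7 activity was read by Caspase-Glo luminescence. Data were normalized to DMSO and 100 uM tamoxifen; AC50 from Hill fits.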

[20] = Cellular Toxicity (caspase-3) SK-N-SH (AID 661)
How it was run: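 SK-N-SH human neuroblastoma cells (1500/well) were treated with compounds for 16 hr at 37 °C in complete medium; caspase 3/7 activity was read by Caspase-Glo luminescence. AC50 came from Hill fits of data normalized to DMSO and 10 uM staurosporine.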

[21] = Cellular Toxicity (caspase-3) H-4-II-E (AID 663);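 note: cells exposed to compound for 16 hr before readout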
How it was run: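 Apoptosis induction is scored as increased luminescence from caspase 3/7 substrate cleavage in rat hepatoma H-4-II-E cells exposed to compound for 16 hr. Activity is scaled between DMSO and 100 uM tamoxifen.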

[22] = Cellular Toxicity (caspase-3) Hek293 (AID 664);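 note: cells exposed to compound for 16 h at 37 °C before readout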
How it was run: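 HEK293 cells were exposed to compounds in complete medium for 16 hr at 37 °C, then caspase-3/7 activity was read by Caspase-Glo 3/7 luminescence after 20 min at room temperature. Data normalized to DMSO and 100 uM tamoxifen; AC50 from Hill fits.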

[23] = Cellular Toxicity (caspase-3) N2a (AID 665); conditions: N2a cells, luminescence, normalized: DMSO 0%, 10 µM staurosporine 100%; at 92.2 µM (top of the series);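 note: compound exposure lasted 16 h at 37 °C before readout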
How it was run: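 Mouse N2a neuroblastoma cells (1500/well) were treated with compounds for 16 h at 37 °C, then caspase-3/7 activity was read by Caspase-Glo luminescence after 1 h at room temperature. Data were normalized to DMSO and 10 uM staurosporine; AC50 from Hill fits.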

COC1=CC(=O)OC(CCc2ccccc2)C1 (stereo not drawn)
inactive: Potency [1] > 92 µM | Potency [2] > 92 µM | Potency [3] > 92 µM | Potency [4] > 92 µM | Potency [5] > 92 µM | Potency [6] > 92 µM | outcome [7] | activity change, negative = cytotoxicity [8] -9.01% | Potency [9] | Potency [10] | activity change, negative = cytotoxicity [11] -1.23% | outcome [12] | outcome [13] | caspase-3 activation [14] 0.972% | outcome [15] | outcome [16] | outcome [17] | outcome [18] | outcome [19] | outcome [20] | outcome [21] | outcome [22] | caspase-3 activation [23] -5.42%
